Screening results as filed in PubChem BioAssay.
Compounds with a hit are over-represented: about 3.8% of the library has one in this group of screens.
Beta2AR agonist: beta2AR agonists driving receptor internalization, primary screen, cell-based, FAP fluorogen, flow cytometry. Am2.2-beta2AR cells. response, % (test concentration not listed). 340,000 tested, 0.43% active. Beta-2 adrenergic receptor (Homo sapiens), P07550;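 active = response above a set limit, near 3 SD of response in nonfluorescent compounds, cut at about 42% in these data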
Target sequence (P07550 whole entry, looked up): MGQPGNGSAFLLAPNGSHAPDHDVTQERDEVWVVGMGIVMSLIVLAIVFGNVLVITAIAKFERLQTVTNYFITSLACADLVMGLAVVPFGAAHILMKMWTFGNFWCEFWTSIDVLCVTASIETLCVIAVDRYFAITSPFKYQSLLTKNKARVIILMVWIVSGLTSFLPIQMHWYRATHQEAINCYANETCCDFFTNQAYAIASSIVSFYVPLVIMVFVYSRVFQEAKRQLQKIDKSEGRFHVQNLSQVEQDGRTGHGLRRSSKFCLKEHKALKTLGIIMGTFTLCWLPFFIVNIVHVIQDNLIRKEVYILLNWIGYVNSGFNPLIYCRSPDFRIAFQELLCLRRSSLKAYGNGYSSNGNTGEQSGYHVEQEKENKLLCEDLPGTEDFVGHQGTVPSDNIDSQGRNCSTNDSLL
tim10-1 inh: growth inhibitors of tim10-1 mutant yeast, primary screen, luminescence, uHTS | S. cerevisiae tim10-1 ts strain growth, BacTiter-Glo, 24 h | inhibition, % at 20 µM | 330,000 tested, 2.2% active | AID 463190, 2010;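 active = inhibition of at least 40%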;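 also: mutant grown at 25 °C; 0% = DMSO wells with yeast and 100% = wells holding no yeast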
tim23-1 inh: growth inhibitors of tim23-1 mutant yeast, primary screen, luminescence, uHTS; S. cerevisiae tim23-1 growth, BacTiter-Glo luminescence, 24 h; inhibition, % at 20 µM; 330,000 tested, 1.3% active;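 active = growth inhibition of the mutant yeast at or above 50%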;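 also: temperature-sensitive mutant grown at 25 °C; plate controls were DMSO-treated mutant yeast for no effect and medium wells lacking yeast for full effect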
PfHsp90 set2: growth inhibition of PfHsp90-expressing yeast, primary screen, antimalarial PfHsp90 inhibitor project, S. cerevisiae, BacTiter-Glo luminescence, single point, set 2 | AID 504621, 2011 | inhibition, % at 9.4 µM | BacTiter-Glo ATP, 48 h; yeast lacking PDR1 and PDR3 efflux regulators | 310,000 tested, 0.32% active;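 active = every replicate shows inhibition above about 80%, whatever the replicate mean, limit read from the data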;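 also: 0% = DMSO neutral controls and 100% = 20 µM radicicol positive controls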
TIM10 inh: growth inhibitors of isogenic TIM10 control yeast, primary screen, counter-screen for tim10-1 yeast inhibitor project, luminescence, uHTS | S. cerevisiae TIM10 strain growth, BacTiter-Glo luminescence, 24 h | inhibition, % at 10 µM | 330,000 tested, 1.4% active;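 active = inhibition of 40% or more at the single tested concentration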;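 also: wild-type TIM10 isogenic control strain grown at permissive 25 °C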
tim23-1 conf: tim23-1 mutant yeast growth inhibitors, confirmation, luminescence, single concentration. shares compounds with tim23-1 inh. S. cerevisiae tim23-1 growth, BacTiter-Glo luminescence, 24 h. inhibition, % at 20 µM. 4,400 tested, 83% active. AID 463218, 2010;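 active = inhibition above about 39% in either of two replicate wells at 20 µM, limit read from the data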;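 also: temperature-sensitive tim23-1 mutant grown at 25 °C; 0% = DMSO wells with yeast and 100% = medium wells without yeast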
* marks the source's active call; other numbers are inactive results; / = not tested or not shown.

SMILES	Beta2AR agonist	tim10-1 inh	tim23-1 inh	PfHsp90 set2	TIM10 inh	tim23-1 conf
COc1ccc(CCNS(=O)(=O)c2ccc(Br)cc2)cc1	-13	35	52*	3	-2	30
NNC(=O)c1[nH]c2ccc(Br)cc2c1-c1ccccc1	7	20	53*	3	23	50*
O=C(/C(=C/O)N=Nc1ccccc1)c1ccco1	-1	27	55*	-4	34	59*
Cc1ccc(S(=O)(=O)N(Cc2ccccc2)C(C)C)cc1	2	1	7	9	-8	/
O=Cc1cn(-c2ccccc2)nc1-c1cccnc1	-6	28	62*	1	40	57*
O=C(COc1ccccc1C(=O)NCc1ccccc1)Nc1ccccc1	-5	15	22	-11	12	/
O=C1NC(=S)N/C1=C/c1ccc2ccccc2c1	5	16	7	1	12	/
CCc1sc(C(=O)Nc2ccc3c(c2)OCO3)cc1C	22	-17	55*	-8	4	46*
Cc1[nH]c2c(Br)cccc2c1[C@H]1[C@@H](CC#N)C1(C)C	-2	34	51*	-14	33	46*
O=C1CCCN1CCC1CCN(C2CC(=O)N(Cc3ccc(N4CCCC4=O)cc3)C2=O)CC1 (centres undefined)	1	12	13	0	13	/
CN(C)CCOc1ccc(-c2c(-c3ccsc3)sc3ccccc23)cc1	19	25	76*	24	14	57*
Cc1cccc(N2C(=O)/C(=C/c3cccnc3)SC2=S)c1	-2	38	58*	6	11	54*
Cc1ccc(CN2C(=O)C(=O)c3cc(C)ccc32)cc1	17	16	79*	9	25	84*
CCOc1ccc(S(=O)(=O)N2CCCCC2)cc1NC(=O)CN1C(=O)NC(C)(c2ccc(C)cc2)C1=O (centres undefined)	5	0	8	/	-10	/
CC(C)(O)c1ccc2c(c1)CCC1C(C)(C(=O)O)CCCC21C (centres undefined)	7	20	18	-4	9	/
CCS(=O)(=O)c1ccc(N=Nc2ccc(O)c3ncccc23)c(OC)c1	-1	39	32	59	5	/
O=[N+]([O-])c1cc(/C=N/O)ccc1Sc1ccccc1	-7	-15	-11	-63	-60	/
CCn1nc(NS(=O)(=O)c2ccc(NC(C)=O)cc2)c2cc3cccc(C)c3nc21	3	-6	9	-9	3	/
Nc1ccc(Sc2cnn(-c3ccccc3)c(=O)c2Cl)cc1	5	17	50*	-12	19	29
CC(Oc1cccc(Cl)c1)C(=O)Nc1nc(-c2ccccn2)cs1 (centres undefined)	1	31	67*	-15	29	55*
COc1cccc(NC(=O)c2cccc(N3C(=O)C4C5C=CC(C5)C4C3=O)c2)c1 (centres undefined)	17	2	1	-15	5	/
COc1ccc(CC(=O)NCc2csc(-c3cccs3)n2)cc1OC	-1	17	19	0	17	/
O=C1C=C(O)c2[nH]c(=O)ccc2C1=O	-2	/	/	-9	/	/
Oc1c(Cl)cc(Cl)cc1CNc1ccccn1	-2	4	52*	-30	10	49*
COc1ccc2oc(C(=O)N(C)Cc3ccc(OC(F)F)cc3)c(C)c2c1	-8	16	27	-2	2	/
CCCC(O)(c1ccc(Cl)cc1)C(CN1CCOCC1)c1ccccc1 (centres undefined)	11	29	32	5	9	/
O=C(O)c1cccc(N/N=C(\N=Nc2ccccc2)c2ccccc2)c1	4	34	53*	0	3	46*
Oc1ccc(Oc2ccc(Oc3ccc(O)cc3)cc2)cc1	-1	-10	59*	-91	-16	51*
Cc1nc2cc(-c3ccccc3)sc2c(=O)n1N	-20	36	51*	56	33	53*
